# Sampled rows, rich in hits. Any-hit rate of the full collection: about 10%.
# HP1b binding inh – HTS for Inhibitors of HP1-beta Chromodomain Interactions with Methylated Histone Tails; Potency, µM (doses to about 114 µM), for inactives: at the top dose activity change, negative = inhibition, hits mostly inhibitors; actives 0.56% (n = 390,000); Chromobox protein homolog 1 (Homo sapiens), P83916; AlphaScreen HP1-beta / biotin-H3K9me3 peptide binding; also: nearly all actives have a fitted effect of over 70% in size
#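 HP1-beta protein (50 nM final) preincubated 30 min at room temperature with biotinylated H3(1-18)K9me3 peptide (50 nM) in PBS pH 7.4, 0.01% Tween-20, then compound added for 30 min. AlphaScreen streptavidin donor/nickel chelate acceptor beads (10 ug/mL final), 30 min dark, luminescence read.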
# GLS inhibitor – qHTS for Inhibitors of Glutaminase (GLS); Glutaminase kidney isoform, mitochondrial (Homo sapiens), O94925; GLS enzymatic activity, qHTS titration; Potency, µM (highest dose often 45.5 µM), without a hit: top-dose activity change, negative = inhibition, hits mostly inhibitors; actives 0.21% (n = 410,000); also: % is scaled to controls: 0 for no effect and ±100 for the full control effect
# Target sequence (O94925 whole entry, looked up, canonical isoform): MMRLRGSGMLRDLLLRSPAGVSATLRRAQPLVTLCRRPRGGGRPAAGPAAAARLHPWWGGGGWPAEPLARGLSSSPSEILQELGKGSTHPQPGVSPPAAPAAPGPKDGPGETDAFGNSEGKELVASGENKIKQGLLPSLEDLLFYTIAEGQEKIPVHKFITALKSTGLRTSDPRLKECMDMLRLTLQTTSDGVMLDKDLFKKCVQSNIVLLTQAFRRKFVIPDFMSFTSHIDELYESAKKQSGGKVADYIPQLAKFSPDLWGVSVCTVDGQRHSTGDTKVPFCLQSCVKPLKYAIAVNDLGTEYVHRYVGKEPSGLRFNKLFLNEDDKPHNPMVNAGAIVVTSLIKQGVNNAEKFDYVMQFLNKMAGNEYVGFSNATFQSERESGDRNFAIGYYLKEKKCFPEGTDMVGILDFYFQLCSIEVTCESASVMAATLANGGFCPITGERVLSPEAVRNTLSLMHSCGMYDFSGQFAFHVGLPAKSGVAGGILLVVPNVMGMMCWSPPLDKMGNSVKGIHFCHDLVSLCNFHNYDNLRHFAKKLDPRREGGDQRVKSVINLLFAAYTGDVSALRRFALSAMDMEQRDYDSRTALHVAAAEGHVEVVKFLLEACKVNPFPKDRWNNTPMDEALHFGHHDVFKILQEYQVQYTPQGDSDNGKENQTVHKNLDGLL
#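 Read-out is an Amplex red fluorescence increase coupled through glutamate oxidase and HRP, measured before and after 30 min room-temperature incubation. hKGA is in 45 mM KH2PO4 (pH 8.2) with 0.02% Tween-20; glutamine added as 1mM solution.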
# L3MBTL1 inh – qHTS Assay for the Inhibitors of L3MBTL1; Lethal(3)malignant brain tumor-like protein 1 (Homo sapiens), Q9Y468; AlphaScreen L3MBTL1–H3K9me1 peptide binding; Potency, µM (highest dose often 57.1 µM), for inactives: at the highest dose activity, negative = inhibition, usual class: inhibitors; actives 0.66% (n = 230,000); also: % is scaled to controls: 0 for no effect and ±100 for the full control effect; nearly all actives have a fitted effect of over 60% in size
#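 L3MBTL1 (50 nM) pre-complexed 30 min with biotinylated H3(1-15)K9me1 peptide (75 nM), then compounds added for 30 min at room temperature; AlphaScreen streptavidin donor/nickel chelate acceptor beads (10 ug/mL final) read after 30 min dark incubation.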
# JMJD2A Tudor inh – qHTS Assay for Inhibitors of JMJD2A-Tudor Domain; Lysine-specific demethylase 4A (Homo sapiens), O75164; AlphaScreen JMJD2A-Tudor / H3K4me3 peptide binding; Potency, µM (doses to about 114 µM), without a hit: top-dose activity change, negative = inhibition, usual class: inhibitors; actives 4.4% (n = 390,000); also: % is scaled to controls: 0 for no effect and ±100 for the full control effect; nearly all actives have a fitted effect of over 50% in size
# BAZ2B block – qHTS Assay for Inhibitors of BAZ2B. actives 4.4% (n = 360,000). Potency, µM (doses to about 114 µM), inactives show top-dose activity change, negative = inhibition, usual class: inhibitors. AlphaScreen BAZ2B-H3K14Ac peptide displacement. Bromodomain adjacent to zinc finger domain protein 2B (Homo sapiens), Q9UIF8; also: % is scaled to controls: 0 for no effect and ±100 for the full control effect; nearly all actives have a fitted effect of over 60% in size
#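 AlphaScreen displacement of biotin-H3(5-23)K14Ac peptide (50 nM final) from BAZ2B (50 nM final) in PBS pH 7.4, 0.01% Tween-20; complex preformed 30 min RT, then compounds (top 110 uM) 30 min RT, beads 20 min dark.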
# G9a block – qHTS Assay for Inhibitors of Histone Lysine Methyltransferase G9a | Potency, µM (series often up to 102 µM), inactives show at the top dose activity, negative = inhibition, hits mostly inhibitors | G9a H3K9 monomethylation, AlphaScreen, 2 h | actives 8.8% (n = 350,000) | Histone-lysine N-methyltransferase EHMT2 (Homo sapiens), Q96KQ7; also: % is scaled to controls: 0 for no effect and ±100 for the full control effect; nearly all actives have a fitted effect of over 75% in size
#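 Step 1: enzyme (final 20 nM) with compound, 15 min RT. Step 2: substrate peptide 500 nM and SAM 20 uM, 2 h RT. Step 3: anti-H3K9me1 antibody and AlphaScreen beads, 10 min, then plate read.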
# Starred values were filed as active, the others as inactive; ? = inconclusive; / = not tested or not shown; [ ] = dose if it differs, or a comment. Calls follow the shape of the dose curve; as a rule, active = well fitted curve in the direction sought with a large enough effect; inconclusive = small, poorly fitted or top-dose-only effect, or another doubt; inactive = no such curve, though single readings can be large; an effect the other way counts as inactive or inconclusive. Potency is read from the fitted curve at half-maximal effect.
SMILES,HP1b binding inh,GLS inhibitor,L3MBTL1 inh,JMJD2A Tudor inh,BAZ2B block,G9a block
CCCN1CCN(c2ncnc3sc(C(=O)Nc4cccc(Cl)c4C)c(C)c23)CC1,9.3%,5.0%,/,-26.2%,-27.7%,6.8%[12.7 µM]
O=C1CSC(=Nc2ccc(Cl)cc2)N1,41.3%,0.8%,/,-10.5%,-25.2%,/
CCc1ccc(NC(=O)CN2CCN(c3ccc(OC)cc3)CC2)cc1,-13.2%,30.7%,/,?,/,/
Cc1c(Cl)cccc1-n1c(-c2cccnc2)n[nH]c1=S,43.4%,-1.8%,-11.6%,35.5µM*,-1.5%,16.3%[12.7 µM]
Nc1c(C(=O)Nc2ccc(Cl)cc2F)sc2nc(-c3cccs3)ccc12,37.8%,2.0%,/,-5.5%,0.0%,-9.4%[59 µM]
COc1cc(C2C(C(=O)c3cccs3)=C(O)C(=O)N2c2cc(C)on2)ccc1O (stereo unspecified),18.4%,45.9%,1.8%,?,?,50.1µM*
COc1ccc(NC(=O)CN(C)C(=O)Cc2ccc3c(c2)CCC3)cc1,3.9%,-1.3%,/,-20.7%,-32.8%,50.1µM*
OCCN1CCN(CCCN2c3ccccc3Sc3ccc(Cl)cc32)CC1,-16.0%,-3.2%,-6.9%,?,?,2.7%[12.7 µM]
CCc1cccc(CC)c1NC(=O)CN1CCc2cc(OC)c(OC)cc2C1,/,/,/,/,50.1µM*,70.8µM*
Cc1ccc2nc(-c3cccs3)c(Nc3ccc4c(c3)OCCO4)n2c1,33.9%,15.8%,/,-21.2%,-23.2%,?
O=C(CCN1C(=O)/C(=C\C=C\c2ccccc2)SC1=S)Nc1cccc(C(=O)O)c1,?,0.7%,/,50.1µM*,20µM*,/
Cc1ccc(NC(=O)CC(C)S(=O)(=O)c2ccc3c(c2)NC(=O)CO3)cc1Cl (stereo unspecified),48.1%,0.7%,/,-1.7%,2.7%,9.1%[59 µM]
C#CCOCCOCCOCCNc1nc(N2CCN(C(=O)Cn3cc(CC(C)O)nn3)CC2)nc(N2CCN(C(=O)[C@H](CCCCN)n3cc(CCC(=O)O)nn3)CC2)n1 (stereo partly specified),11.7%,0.0%,0.1%,-30.2%,-32.4%,50.1µM*
COc1ccc(N2Cc3cccc(C(=O)Nc4ccc(C)c(C)c4)c3C2=O)cc1,15.2%,-4.5%,/,-23.9%,?,-24.3%[59 µM]
CC(=O)N1CCC2(CC1)OC(=O)C(C)=C2C(=O)Nc1cccc(Cl)c1C,37.9%,4.4%,/,-16.5%,-5.6%,7.9%[59 µM]
O=C(CCn1cccc1)NCc1ccc2c(c1)OCO2,?,-0.6%,-13.5%,?,50.1µM*,?
Cc1ccc(-n2ncc3c(NCCCN(C)C)ncnc32)cc1Cl,17.8%,0.5%,/,-18.3%,-10.2%,-19.7%[59 µM]
O=S(=O)(NCC1CCCN(Cc2ccccc2O)C1)c1cccc2cccnc12 (stereo unspecified),41.1%,18.7%,/,-12.4%,-17.3%,70.8µM*
Cc1ccc(N2CC(NC(=O)c3ccc(S(=O)(=O)N4CCCC4)cc3)CC2=O)cc1C (stereo unspecified),28.2%,-3.1%,/,-2.3%,1.4%,-0.1%[59 µM]
Cc1n[nH]c(C)c1S(=O)(=O)N1CCCC(C(=O)Nc2ccc(Cl)cc2)C1 (stereo unspecified),18.8%,-23.2%,/,-15.0%,/,6.5%[59 µM]
COc1ccc(Cl)cc1NC(=O)CN(C)C(=O)c1ccc(N2CCCCCC2)c([N+](=O)[O-])c1,?,5.8%,-14.1%,?,?,22.4µM*
Cc1ccc(NC(=O)Cn2c(=O)c3ccccc3n3nncc23)cc1,21.4%,-11.1%,/,-4.6%,-10.9%,-45.7%[59 µM]
O=C(Nc1nnc(-c2ccncc2)s1)C1CCCO1 (stereo unspecified),-9.2%,-11.7%,-0.6%,100µM*,-29.5%,?
COC(=O)c1ccnc(/C=N/O)c1,-2.9%,14.7%,?,35.5µM*,50.1µM*,?
Cn1nnc(NC(=O)c2ccco2)n1,34.2%,5.2%,2.1%,-6.0%,-3.0%,14.3%
SMILES,HP1b binding inh,GLS inhibitor,L3MBTL1 inh,JMJD2A Tudor inh,BAZ2B block,G9a block
Cc1nc(-c2ccc(C)c(S(=O)(=O)N3CCC(C(=O)NCc4ccc(F)cc4)CC3)c2)no1,32.0%,-0.1%,/,-19.3%,0.8%,23.2%[59 µM]
COc1cccc(N=Nc2c(=O)[nH]n3c(=O)cc(C)[nH]c23)c1,-6.7%,33.8%,/,?,50.1µM*,?
NC(=O)Cc1nc(-c2ccc(F)cc2)cs1,-5.8%,3.2%,9.1%,-11.0%,-6.8%,22.4µM*
COc1ccc2c3c(c(=O)oc2c1)C1O[C@](c2ccsc2)(Cc2cc(C#N)ccc21)O3,/,/,/,/,12.6µM*,?
O=C(CN1CCN(c2ccccc2O)CC1)Nc1ccc2c(c1)CCC2,-12.2%,0.0%,-0.2%,?,-8.8%,70.8µM*
CCOc1ccc(NC(=O)Cn2c(=O)oc3cc(S(=O)(=O)N4CCC(C)CC4)ccc32)cc1,17.0%,5.1%,/,-17.2%,-6.6%,-5.1%[59 µM]
Cc1nc2cnc(Oc3cccc(Cl)c3)nc2n(Cc2ccc(F)cc2)c1=O,/,/,/,/,/,9.6%[0.501 µM]
Cc1ccc(S(=O)(=O)Nc2cccc3ccccc23)cc1,12.0%,/,/,-11.0%,/,/
CCCCn1c(SCC(=O)c2ccc(OCC)cc2)nc2cc(S(N)(=O)=O)ccc21,-0.1%,1.1%,/,?,0.4%,?
COc1ccc2c(c1)CCc1c(C(=O)Nc3cc(OC)c(Cl)cc3OC)noc1-2,-0.7%,5.2%,/,-11.6%,-1.0%,-10.0%[59 µM]
Nc1nc(NC(=O)Cc2ccccc2)nn1-c1ccccc1,59.9%,-3.0%,-18.0%,?,31.6µM*,0.0%[12.7 µM]
CN(C)CCCN(C(=O)c1ccc(S(=O)(=O)N(C)C)cc1)c1nc2cc3c(cc2s1)OCO3,10.8%,4.0%,-18.9%,-26.4%,?,50.1µM*
COc1ccccc1-n1nc(-c2ccccc2)c2cnc3c(F)cc(F)cc3c21,27.0%,6.3%,/,-18.3%,/,3.4%[59 µM]
O=C1C[C@H](c2ccccc2Cl)N1S(=O)(=O)c1ccccc1[N+](=O)[O-],9.0%,/,/,-14.5%,/,/
CN1CCC(NC(=O)c2cccc(Oc3ccccc3)c2)CC1,24.9%,-9.1%,/,-25.4%,-12.3%,/
Cc1ccc(CNCc2ccccc2Cl)s1,56.5%,-1.9%,/,21.3%,4.3%,-15.1%[59 µM]
